Among the data in PubChem BioAssay (NCATS) are Potency and outcome values, retold here.

The nature of assay [1]: qHTS assay for measurement of the activity of small molecule inhibitors on Zika virus induced Caspase-3 activity in human iPSC derived neural progenitor cells (hNPCs) (AID 1224857). Also: nearly all actives have a fitted effect of over 65% in size. Also: potency is read from the fitted curve at half-maximal effect. A digest of the protocol:
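Pretreat hNPCs with compound 1 h; infect ZIKV 2 FFU/cell; 6 h 37 C, 5% CO2; Caspase-Glo 3/7, 30 min RT; luminescence; normalize to no-virus and virus-only wells.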
A general note: Quantitative high-throughput screening tests each substance at several concentrations.

A short description of assay [2]: qHTS assay for measurement of the activity of small molecule inhibitors on Zika virus induced Caspase-3 activity in human astrocytoma cells (AID 1224859). A digest of the protocol: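 Human SNB-19 astrocytoma cells in RPMI 1640 with 10% FBS receive compound one hour ahead of Zika virus at 2 FFU/cell. After 6 h infection, caspase-3/7 activity is detected by Caspase-Glo luminescence.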

Records with an inconclusive call do not appear. Entries that show only a call come without a potency. Active and inactive are the calls of the source. Calls follow the shape of the dose curve; as a rule, active = well fitted inhibition curve with a large enough effect; inconclusive = small, poorly fitted or top-dose-only effect; inactive = no such curve, though single readings can be large or run the other way.

For the compound `CCCCCOc1ccccc1/C(=C\SC)n1ccnc1`, the Potency result in assay [1] is “inactive”. Besides, the compound was classed as inactive in assay [2].

As for `Cc1oc(-c2ccccc2)nc1CCC(=O)c1ccc(CC2SC(=O)NC2=O)cc1` (centres undefined), in assay [1], the Potency result was “inactive”. For the same compound, the call in assay [2] was inactive.

Consider `N#CSCC(=O)O`, for which the Potency entry in assay [1] is “inactive”. In assay [2], the outcome was inactive.

In the case of `CC(=O)Oc1ccc(C2(c3ccc(OC(C)=O)cc3)Oc3ccccc3NC2=O)cc1`, the Potency result in assay [1] was “inactive”. Also, the compound was called inactive in assay [2].

Take `O=C(O)C1CCC1`: the Potency result in assay [1] was “inactive”. Besides, the outcome in assay [2] was inactive.

Consider `COC(=O)c1cc(Cl)ccc1NS(=O)(=O)C(F)(F)F`, for which the Potency result in assay [1] was “inactive”. For the same compound, the call in assay [2] was inactive.

For `CCCCC(=O)OCC(=O)[C@H]1[C@H](C)C[C@H]2[C@@H]3C[C@H](F)C4=CC(=O)C=C[C@]4(C)[C@@]3(F)[C@@H](O)C[C@@]21C`, in assay [1], the Potency entry was “inactive”. Further, the compound was classed as inactive in assay [2].

Take `Cc1ccc(-c2ccccc2C#N)cc1`: the Potency result in assay [1] was “inactive”. Also, in assay [2], the compound was called inactive.

In the case of `Oc1cccc2[nH]ccc12`, the Potency result in assay [1] was “inactive”. Besides, the compound was called inactive in assay [2].

As to `CCOC(=O)C(O)c1ccccc1` (centres undefined), the Potency result in assay [1] is “inactive”. For the same compound, in assay [2], the result was inactive.

Consider `Cc1[nH]cnc1-c1ccc(Cl)cc1`, for which the Potency entry in assay [1] is “inactive”. The compound was called inactive in assay [2].

Regarding `Nc1cc(C(F)(F)F)ccc1S`, the Potency in assay [1] is 14.1 µM (active). Also, in assay [2], the result was inactive.

In the case of `O=C(OCC(O)CO)c1ccccc1Nc1ccnc2c(C(F)(F)F)cccc12` (centres undefined), in assay [1], the Potency entry is “inactive”. For the same compound, the result in assay [2] was inactive.

Consider `c1ccc2c(c1)CCc1ccccc1N2`, for which, in assay [1], the Potency entry was “inactive”. For the same compound, the compound was classed as inactive in assay [2].

With `CC(C)(C)CC(=O)OCC(=O)[C@@]1(O)CC[C@H]2[C@@H]3CCC4=CC(=O)C=C[C@]4(C)[C@H]3[C@@H](O)C[C@@]21C`, in assay [1], the Potency result was “inactive”. Also, the outcome in assay [2] was inactive.

Regarding `O=[N+]([O-])c1cncn1CCN1CCOCC1`, in assay [1], the Potency entry is “inactive”. Further, in assay [2], the compound was classed as inactive.

Regarding `CN(C)CCOC(c1ccccc1)c1ccc(Br)cc1` (centres undefined), in assay [1], the Potency entry is “inactive”. The outcome in assay [2] was inactive.

In the case of `CC(C)C(=O)Nc1cccc(C2CN3CCSC3=N2)c1` (centres undefined), the Potency result in assay [1] is “inactive”. In addition, the compound was called inactive in assay [2].

As to `O=C1CCCc2c(O)cccc21`, the Potency result in assay [1] was “inactive”. Also, the compound was classed as inactive in assay [2].

Regarding `CCS(=O)(=O)c1ccc(OC)c(C(=O)OC)c1`, the Potency entry in assay [1] was “inactive”. For the same compound, the compound was called inactive in assay [2].

In the case of `CCCc1ccc(OCC(=O)N2CCN(C(=O)COc3ccc(CCC)cc3OC)CC2)c(OC)c1`, the Potency result in assay [1] was “inactive”. The compound was classed as inactive in assay [2].

As for `CC(=O)N(c1onc(C)c1C)S(=O)(=O)c1ccc(N)cc1`, in assay [1], the Potency result was “inactive”. In addition, the outcome in assay [2] was inactive.

`O=c1[nH]sc2cc(Cl)ccc12`: the Potency result in assay [1] is “inactive”. The result in assay [2] was inactive.

With `CC(=O)/C=C/C=C1/C2CCC(C2)C1(C)C` (centres undefined), in assay [1], the Potency entry is “inactive”. In assay [2], the compound was classed as inactive.

As to `CC(C)C(=O)Nc1cccc(C(F)(F)F)c1`, the Potency entry in assay [1] was “inactive”. Moreover, the compound was called inactive in assay [2].

Take `CCCCCCOC(=O)NC(=N)c1ccc(NCc2nc3cc(C(=O)N(CCC(=O)OCC)c4ccccn4)ccc3n2C)cc1`: the Potency result in assay [1] was “inactive”. The result in assay [2] was inactive.

For `Nc1ncnc2nc[nH]c12`, the Potency entry in assay [1] was “inactive”. Also, the compound was classed as inactive in assay [2].

For the compound `CCc1cc2cc(OC)c(OC)cc2c(Cc2ccccc2)n1`, in assay [1], the Potency entry was “inactive”. Further, the outcome in assay [2] was inactive.

`CCCN(CCC)C(=O)C(CCC(=O)OCCCN1CCN(CCOC(=O)Cc2c(C)n(C(=O)c3ccc(Cl)cc3)c3ccc(OC)cc23)CC1)NC(=O)c1ccccc1` (centres undefined): the Potency result in assay [1] is “inactive”. Moreover, in assay [2], the compound was classed as inactive.

In the case of `CC(C)Cc1ccc(C(C)C(=O)OCc2ccccn2)cc1` (centres undefined), the Potency entry in assay [1] is “inactive”. For the same compound, the call in assay [2] was inactive.

For the compound `COc1cc(/C=C/C(N)=O)cc(OC)c1OC`, in assay [1], the Potency entry was “inactive”. Also, the compound was classed as inactive in assay [2].

Take `Cc1ncc([N+](=O)[O-])n1C`: in assay [1], the Potency entry is “inactive”. For the same compound, the result in assay [2] was inactive.

In the case of `CCN(CC)CC(=O)OCC(=O)[C@@]1(O)CC[C@H]2[C@@H]3CCC4=CC(=O)CC[C@]4(C)[C@H]3[C@@H](O)C[C@@]21C`, the Potency entry in assay [1] is “inactive”. Besides, in assay [2], the result was inactive.

`Cc1cccc(N(C)C(=S)Oc2ccc3c(c2)C2CCC3C2)c1` (centres undefined): the Potency result in assay [1] is “inactive”. Also, in assay [2], the result was inactive.

For `Cc1ccc2c(Cl)cc(Cl)c(O)c2n1`, the Potency result in assay [1] was “inactive”. In addition, the call in assay [2] was inactive.

Turning to `CCCC(CCC)(C(=O)OCC)C(=O)OCC`, the Potency entry in assay [1] is “inactive”. The result in assay [2] was inactive.

On to `Cn1c(=O)c2c(ncn2CC(=O)O)n(C)c1=O`, for which the Potency entry in assay [1] was “inactive”. Further, the result in assay [2] was inactive.

For `NS(=O)(=O)c1cc2c(cc1Cl)CN(C1CCCCC1)C2=O`, the Potency result in assay [1] was “inactive”. In addition, the compound was called inactive in assay [2].

In the case of `NC(=O)NC1N=C([O][Al])NC1=O` (centres undefined), the Potency result in assay [1] was “inactive”. In addition, in assay [2], the call was inactive.

Regarding `CC(NC(CCc1ccccc1)C(=O)O)C(=O)N1C(=O)N(C)CC1C(=O)O` (centres undefined), the Potency result in assay [1] was “inactive”. For the same compound, in assay [2], the result was inactive.

On to `O=C(c1ccco1)N1CCNCC1`, for which the Potency entry in assay [1] is “inactive”. Besides, the result in assay [2] was inactive.

Take `CC(Oc1c(Cl)cccc1Cl)C1=NCCN1` (centres undefined): in assay [1], the Potency entry was “inactive”. Further, the call in assay [2] was inactive.

On to `Cc1ccc(/C=N/n2c(-c3ccccc3)csc2=S)cc1`, for which, in assay [1], the Potency entry is “inactive”. For the same compound, the compound was classed as inactive in assay [2].

In the case of `C/C=C(/C(=C/C)c1ccc(OC(C)=O)cc1)c1ccc(OC(C)=O)cc1`, in assay [1], the Potency result was “inactive”. Besides, in assay [2], the call was inactive.

With `CCOC(=O)Oc1ccc(CCNC(=O)[C@H](CCSC)NC(C)=O)cc1OC(=O)OCC`, the Potency entry in assay [1] was “inactive”. For the same compound, the outcome in assay [2] was inactive.

Turning to `C#Cc1ccc(-c2ccccc2F)cc1`, the Potency entry in assay [1] is “inactive”. For the same compound, in assay [2], the result was inactive.

As to `CO/N=C(\C(=O)O)c1csc(NC(=O)CCl)n1`, the Potency result in assay [1] is “inactive”. Further, in assay [2], the compound was called inactive.
